Rows were chosen to be rich in hits. Some 19% of all compounds tested hit in one or more screens of this group.
DT40 TDP1 no CPT = qHTS for Inhibitors of human tyrosyl-DNA phosphodiesterase 1 (TDP1): qHTS in cells in absence of CPT. DT40 Tdp1-/- hTDP1 cells, no CPT, ATP luminescence, 48 h. Potency, µM (titrated, usually from 46.2 µM), inactives show at the top dose activity change, negative = growth inhibition, hits mostly inhibitors. actives 15% (n = 420,000). AID 686978, 2013; also: potency is read from the fitted curve at half-maximal effect; nearly all actives have a fitted effect of over 55% in size
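Growth kinetics read by CellTiter-Glo luminescence after ≥48 hr at 37 °C. Cells: DT40 Tdp1-/- stably carrying human TDP1, 400 per well, compound exposure in the absence of CPT (DMSO vehicle).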
HT1080-NT tox = qHTS for induction of synthetic lethality in tumor cells producing 2HG: qHTS for the HT-1080-NT fibrosarcoma cell line. actives 1.6% (n = 360,000). HT-1080-NT fibrosarcoma viability, CellTiter-Glo ATP luminescence, 48 h. Potency, µM (doses to about 46.1 µM), inactives show top-dose activity, negative = less viability, most hits filed as cytotoxic;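 also: NT is the 2HG producing partner of a matched IDH1 knockdown line; potency is read from the fitted curve at half-maximal effect; 0% = DMSO-treated cells and -100% = media-only wells without cells; nearly all actives have a fitted effect of over 55% in size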
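Toxicity toward the 2HG-producing NT line was scored as %Activity, normalised to DMSO and no-cell wells, from CellTiter-Glo luminescence after 48 hours' treatment.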
IL-1B inflam inh = qHTS for Inhibitors of Inflammasome Signaling: IL-1-beta AlphaLISA Primary Screen; THP-1 LPS/ATP IL-1B secretion, AlphaLISA, 16 h; hits give low values; activity change, % at 57.5 µM; actives 4.7% (n = 360,000); AID 743279, 2014; in the data active = activity change below about -50%; inconclusive = mostly about -30% to -49%
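Secreted IL-1B measured by AlphaLISA bead assay after 16 h compound exposure of THP-1 cells; compounds (final up to 57.5 uM) added 1 h before LPS (250 ng/mL) and ATP (1.25 mM) stimulation; lower signal means less secretion.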
HT1080 IDH1KD tx = qHTS for induction of synthetic lethality in tumor cells producing 2HG: qHTS for the HT-1080-IDH1KD cell line. HT-1080 IDH1 knockdown viability, ATP luminescence, 48 h. Potency, µM (doses to about 46.1 µM), for the others: at the highest dose activity, negative = toxicity, usual class: cytotoxic. actives 2% (n = 360,000);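 also: potency is read from the fitted curve at half-maximal effect; 0% = DMSO wells and -100% = cell-free medium wells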
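CellTiter-Glo luminescence after 48 h compound exposure at 37 degrees C of IDH1-knockdown HT-1080 cells in 5% FBS RPMI. %Activity scaled between DMSO wells and cell-free media wells, with curves fitted and assigned curve classes.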
DT40 TDP1 CPT = qHTS for Inhibitors of human tyrosyl-DNA phosphodiesterase 1 (TDP1): qHTS in cells in presence of CPT. Potency, µM (series often up to 46.2 µM), without a hit: at the highest dose activity change, negative = growth inhibition, hits mostly inhibitors. actives 12% (n = 420,000). chicken DT40 Tdp1-/-;hTDP1 cells + 20 nM CPT, ATP luminescence, 48 h; also: potency is read from the fitted curve at half-maximal effect; nearly all actives have a fitted effect of over 55% in size
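Chicken DT40 Tdp1-/- cells complemented with human TDP1, 400 cells/well, exposed to compounds plus 20 nM camptothecin for at least 48 h at 37 C; viability read as ATP content by CellTiter-Glo luminescence.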
* marks the source's active call; other numbers are inactive results; i = inactive; ? = inconclusive; nt = no result shown. Unless noted, calls follow the shape of the dose curve; as a rule, active = well fitted curve in the direction sought with a large enough effect; inconclusive = small, poorly fitted or top-dose-only effect, or another doubt; inactive = no such curve, though single readings can be large; an effect the other way counts as inactive or inconclusive. Unless noted, % is scaled to controls: 0 for no effect and ±100 for the full control effect.

SMILES	DT40 TDP1 no CPT	HT1080-NT tox	IL-1B inflam inh	HT1080 IDH1KD tx	DT40 TDP1 CPT
CN(C)CCNC(=O)c1cccc(-c2cnc3c(NC=O)cc(-c4ccccc4F)cn23)c1	20.6µM*	?	-15.4	?	?
COc1cccc(C2=NOC(C(=O)NCc3ccco3)C2)c1 (stereo unspecified)	13µM*	?	2.3	?	9.2µM*
COC(=O)c1cccc(C#CC(NP(=O)(c2ccccc2)c2ccccc2)c2ccccc2)c1 (stereo unspecified)	?	-18.9%	-64.2*	-27.7%	25.9µM*
CC(C)=NNc1nc2c(c(=O)n(C)c(=O)n2C)n1CCc1ccccc1	-29.4%	-28.1%	-2.8	0.5%	?
COc1ccc(C2CC(=O)c3cnc(NC(=O)c4ccccc4OC)nc3C2)c(OC)c1 (stereo unspecified)	14.6µM*	-17.9%	8.4	-11.6%	16.4µM*
COc1ccc2c(c1OC)C(=O)N1N=C(c3ccc(-c4ccccc4)cc3)CC21 (stereo unspecified)	?	3.2%	-2.7	-1.7%	-16.3%
COc1ccc(CCN2C(=O)CC(C(N)=O)SC2=Nc2ccccc2)cc1OC (stereo unspecified)	?	-0.2%	-2.5	-3.0%	-10.1%
O=C(NC(=S)Nc1cc([N+](=O)[O-])ccc1O)C1CC1	-4.0%	27.5%	11.0	-5.4%	-15.4%
Cc1ccccc1NC(=O)CSc1nc(N)c2c3c(sc2n1)CSC(C)(C)C3	?	?	13.0	?	23.1µM*
CC(OC(=O)c1cnc2ccccc2n1)c1ccccc1Cl (stereo unspecified)	-6.9%	7.9%	1.0	0.3%	-3.5%
O=S1(=O)CCOC[C@H](CC2CCCCC2)N1Cc1cccc(F)c1	?	0.7%	-13.7	-1.4%	?
CN(C)c1ccc(NC(=O)c2ccc(N3CCOCC3)nc2)cc1	?	-9.0%	?	-6.3%	?
C=CCC1(CC=C)CCCN1C(=O)C1CCC(=O)N(CCc2ccc(Cl)cc2)C1 (stereo unspecified)	13µM*	4.3%	0.0	-0.3%	18.4µM*
COc1ccc([C@H]2CC(=O)C=C(c3ccc(Cl)c(Cl)c3)C2)cc1	-8.5%	-15.1%	?	-28.5%	-24.5%
COc1ccc(CC(N)c2csc(NC(=O)Nc3ccc(OC)cc3)n2)cc1 (stereo unspecified)	16.4µM*	23.1µM*	-50.4*	?	20.6µM*
CC(=O)Nc1ccc(S(=O)(=O)N2CCNC(=O)C2)cc1	10.6%	2.2%	7.9	1.4%	3.8%
Cn1c(N)c(C(=O)CSc2n[nH]c(-c3ccccc3)n2)c(=O)n(C)c1=O	-19.8%	14.2%	5.6	7.9%	-27.3%
O=C(COC(=O)CCC(=O)c1cccs1)NCCc1ccccc1	-13.3%	6.2%	1.7	5.2%	8.5%
COc1ccc(N2C(=O)C3CCCN3C2c2ccccc2Cl)cc1 (stereo unspecified)	-12.6%	9.9%	4.5	7.6%	-10.1%
CCc1ccc(CNC(=O)C2COc3ccccc3C2)cc1 (stereo unspecified)	1.2%	nt	nt	nt	-6.7%
CCOC(=O)N1CCN(C(=O)CN(c2cccc(Cl)c2C)S(=O)(=O)c2ccc(C)cc2)CC1	?	nt	nt	nt	20.6µM*
CC1CC(C)CN(C(=O)C2CCN(C(=O)Nc3ccccc3)CC2)C1 (stereo unspecified)	-18.6%	-11.5%	0.0	-5.8%	-2.6%
CCOCCCNC(=O)c1cc(Sc2ccc(C)cc2)nc2ccccc12	?	-4.3%	?	-14.3%	-20.3%
O=C(CCn1nc(-c2ccccc2)c2ccccc2c1=O)N1CCN(c2ccccc2)CC1	23.1µM*	-21.6%	?	-13.3%	16.4µM*
Cc1ccc(-c2nnn(CC(=O)N(Cc3ccccc3F)C(C(=O)NC3CCCC3)c3ccncc3)n2)o1 (stereo unspecified)	-3.5%	-2.8%	13.6	3.0%	0.2%
SMILES	DT40 TDP1 no CPT	HT1080-NT tox	IL-1B inflam inh	HT1080 IDH1KD tx	DT40 TDP1 CPT
COc1ccc(/C=C2/SC(=O)N(CC(=O)Nc3cc(C)on3)C2=O)cc1OC	-1.0%	2.8%	0.3	4.2%	0.0%
COc1ccc(CCN2C(=O)c3[nH]nc(-c4ccccc4O)c3C2c2cccc(O)c2)cc1OC (stereo unspecified)	?	?	-29.4	?	-0.5%
CN1CCN(C(=O)CCNC(=O)Cn2ccc3ccccc3c2=O)CC1	?	-4.5%	-0.6	-12.7%	4.7%
Cc1ccc(NC(=O)CSc2nc(N)c3c4c(sc3n2)CSC(C)(C)C4)cc1	16.4µM*	?	-29.7	?	23.1µM*
CSc1ccc(CN(C)CC(=O)NCc2ccccc2)cc1	-25.9%	-0.1%	?	-0.2%	-25.9%
CN1CCN(C(=S)NC(=O)c2ccco2)CC1	6.5%	6.5%	17.0	-0.3%	1.0%
Cc1ccc(NC(=O)CSc2ccc3c(c2)OCCO3)c(O)c1	?	8.4%	0.4	-4.3%	18.4µM*
COc1ccc(OC)c(-c2csc(NC(=O)c3ccc4c(c3)OCO4)n2)c1	14.6µM*	26.1%	-3.4	15.0%	?
CCn1c2ccccc2c2nc3cc(OC)c(OC)cc3nc21	13µM*	?	-52.2*	?	13µM*
CCc1nc2ccccc2c(C(=O)Nc2cc(C)ccc2C)c1C	?	0.2%	3.1	-1.2%	?
O=C(Nc1ccccc1)c1oc2ccccc2c1NC(=O)C1CC1	?	8.1%	-0.9	1.1%	?
Cc1nc(N2CCOCC2)c2c3c(sc2n1)CCC3	?	-0.3%	16.2	-13.2%	-8.2%
O=C(NCc1nnnn1-c1ccc(F)cc1)c1ccc(S(=O)(=O)N2CCOCC2)cc1	?	4.2%	12.8	3.2%	-16.9%
O=C(O)C1CC=CCC1C(=O)Nc1ccccc1Cl (stereo unspecified)	23.1µM*	12.3%	10.1	23.0%	?
Cc1ccc(N(C)S(=O)(=O)c2cccc(C(=O)OCC(=O)c3c(N)n(C)c(=O)n(C)c3=O)c2)cc1	18.4µM*	-23.6%	50.7	-19.6%	?
CN(C(=O)c1ccccc1F)C(c1ccccc1)c1ccccc1	16.4µM*	-2.1%	-9.8	-6.9%	10.3µM*
Cc1ccc(S(=O)(=O)N2CC(=O)Nc3ccccc32)c(C)c1NS(C)(=O)=O	-1.4%	11.6%	13.5	-0.5%	?
Cc1ccccc1Nc1c(-c2cccs2)nc2cccc(C)n12	13µM*	nt	nt	nt	14.6µM*
